For some of these results: Results with a measured potency or affinity are listed apart. Calls of active or inactive are those of the source. Unless noted, no rule for the calls is given here.
Key:
[1] = antimalarial activity against Dd2 strain (AID 2302;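 active = growth inhibition above 50% at the single 2 µM test dose, taken to imply half-maximal potency below 2 µM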;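 also: 0% = DMSO untreated growth and 100% = chloroquine plus artemisinin killed control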); conditions: P. falciparum Dd2 in RBCs, LDH growth readout, 72 h; at 2 µM; hits give high values
[2] = human hepatoma cell viability loss – ATP luminescence, cytotoxicity control for P. falciparum antimalarial project, primary screen (AID 2303;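 active = inhibition above 50%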;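 also: 0% = DMSO wells and 100% = digitonin-killed cells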); conditions: HepG2 viability, 24-48 h, at 10 µM, hits give high values
[3] = target: L-lactate dehydrogenase (Plasmodium falciparum (isolate CDC / Honduras)) (UniProt Q27743); assay: PfLDH activity inhibition – cell lysate, 3D7 strain, counter-screen for P. falciparum growth inhibition project (AID 2304);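 also: 0% = vehicle and 100% = reference inhibitor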; conditions: P. falciparum 3D7 crude extract, LDH APAD/NBT absorbance; at 2 µM; hits give high values
L-lactate dehydrogenase (Plasmodium falciparum (isolate CDC / Honduras)), sequence (Q27743 whole entry, looked up): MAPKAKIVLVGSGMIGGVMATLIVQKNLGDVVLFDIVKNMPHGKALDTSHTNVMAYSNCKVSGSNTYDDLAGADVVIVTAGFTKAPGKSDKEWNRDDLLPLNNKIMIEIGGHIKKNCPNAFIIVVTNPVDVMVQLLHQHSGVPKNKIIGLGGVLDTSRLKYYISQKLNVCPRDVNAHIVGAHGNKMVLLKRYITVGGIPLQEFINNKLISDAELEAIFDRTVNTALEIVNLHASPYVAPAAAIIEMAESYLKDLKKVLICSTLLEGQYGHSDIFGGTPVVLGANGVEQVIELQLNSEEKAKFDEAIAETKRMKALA

[4] = inhibition of 3D7 malaria parasite growth – strain 3D7 (AID 2306);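 also: 0% = DMSO wells and 100% = chloroquine plus artemisinin control wells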; conditions: P. falciparum 3D7 erythrocytic growth, LDH absorbance, 72 h; at 2 µM; hits give high values
[5] = target: Calcium-dependent protein kinase 1 (Plasmodium falciparum (isolate 3D7)) (UniProt P62344); assay: PfCDPK1 kinase inhibitors, biochemical, TCAMS library (AID 1159585; cut-off not given, nearly all actives have IC50 up to about 0.98 µM;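 also: inhibitors leave more ATP so luminescence rises with inhibition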); conditions: recombinant PfCDPK1, Kinase-Glo ATP depletion luminescence
Calcium-dependent protein kinase 1 (Plasmodium falciparum (isolate 3D7)), sequence (P62344 whole entry, looked up): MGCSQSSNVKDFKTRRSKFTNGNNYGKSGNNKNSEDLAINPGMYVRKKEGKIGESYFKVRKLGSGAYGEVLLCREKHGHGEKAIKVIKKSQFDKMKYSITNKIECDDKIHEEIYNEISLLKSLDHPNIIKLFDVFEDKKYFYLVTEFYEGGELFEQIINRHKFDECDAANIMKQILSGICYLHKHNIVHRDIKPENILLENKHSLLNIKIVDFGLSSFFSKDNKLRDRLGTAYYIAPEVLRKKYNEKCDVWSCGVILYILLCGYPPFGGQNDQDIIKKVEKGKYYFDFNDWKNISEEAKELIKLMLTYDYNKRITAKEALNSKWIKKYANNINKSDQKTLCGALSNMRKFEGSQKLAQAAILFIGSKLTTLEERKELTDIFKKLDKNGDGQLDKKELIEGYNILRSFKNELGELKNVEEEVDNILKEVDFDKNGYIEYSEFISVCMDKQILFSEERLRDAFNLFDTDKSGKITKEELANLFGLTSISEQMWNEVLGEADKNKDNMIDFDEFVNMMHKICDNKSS

[6] = target: Plasmodium falciparum protein kinase 6 (PK6, PF3D7_1337100) (UniProt Q8IDW1); assay: PfPK6 kinase inhibitors, biochemical, TCAMS library (AID 1159586); conditions: recombinant PfPK6, Kinase-Glo ATP depletion luminescence
Plasmodium falciparum protein kinase 6 (PK6, PF3D7_1337100), sequence (Q8IDW1 1-305): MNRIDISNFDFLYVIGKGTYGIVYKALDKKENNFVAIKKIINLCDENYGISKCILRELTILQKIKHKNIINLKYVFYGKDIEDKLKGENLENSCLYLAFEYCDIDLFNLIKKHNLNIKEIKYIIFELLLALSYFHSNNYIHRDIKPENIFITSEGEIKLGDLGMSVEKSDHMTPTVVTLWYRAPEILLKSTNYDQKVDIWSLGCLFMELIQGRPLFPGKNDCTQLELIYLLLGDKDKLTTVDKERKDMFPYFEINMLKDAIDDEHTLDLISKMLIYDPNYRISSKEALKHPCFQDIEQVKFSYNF

[7] = target: Protein kinase 7 (PK7), Plasmodium falciparum 3D7 (PF3D7_0213400) (UniProt Q7YTF7); assay: inhibition of Plasmodium PK7 catalytic activity – biochemical, TCAMS antimalarial set, Kinase-Glo luminescence (AID 1159587); conditions: recombinant PfPK7, Kinase-Glo ATP depletion luminescence
Protein kinase 7 (PK7), Plasmodium falciparum 3D7 (PF3D7_0213400), sequence (Q7YTF7 1-343): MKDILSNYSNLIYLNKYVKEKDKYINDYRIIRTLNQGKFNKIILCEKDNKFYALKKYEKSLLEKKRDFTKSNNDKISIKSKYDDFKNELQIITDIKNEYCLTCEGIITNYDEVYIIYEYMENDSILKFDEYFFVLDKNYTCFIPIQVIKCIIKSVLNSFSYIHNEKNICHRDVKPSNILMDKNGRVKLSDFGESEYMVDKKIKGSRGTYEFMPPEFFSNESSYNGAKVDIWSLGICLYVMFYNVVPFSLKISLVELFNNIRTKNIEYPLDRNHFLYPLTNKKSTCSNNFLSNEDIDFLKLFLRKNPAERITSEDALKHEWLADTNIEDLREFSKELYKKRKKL

[8] = target: Calcium-dependent protein kinase 4 (Plasmodium falciparum (isolate 3D7)) (UniProt Q8IBS5); assay: PfCDPK4 kinase inhibitors, biochemical, TCAMS library (AID 1159588; cut-off not given, nearly all actives have IC50 up to about 0.91 µM); conditions: recombinant PfCDPK4, Kinase-Glo ATP depletion luminescence
Calcium-dependent protein kinase 4 (Plasmodium falciparum (isolate 3D7)), sequence (Q8IBS5 whole entry, looked up): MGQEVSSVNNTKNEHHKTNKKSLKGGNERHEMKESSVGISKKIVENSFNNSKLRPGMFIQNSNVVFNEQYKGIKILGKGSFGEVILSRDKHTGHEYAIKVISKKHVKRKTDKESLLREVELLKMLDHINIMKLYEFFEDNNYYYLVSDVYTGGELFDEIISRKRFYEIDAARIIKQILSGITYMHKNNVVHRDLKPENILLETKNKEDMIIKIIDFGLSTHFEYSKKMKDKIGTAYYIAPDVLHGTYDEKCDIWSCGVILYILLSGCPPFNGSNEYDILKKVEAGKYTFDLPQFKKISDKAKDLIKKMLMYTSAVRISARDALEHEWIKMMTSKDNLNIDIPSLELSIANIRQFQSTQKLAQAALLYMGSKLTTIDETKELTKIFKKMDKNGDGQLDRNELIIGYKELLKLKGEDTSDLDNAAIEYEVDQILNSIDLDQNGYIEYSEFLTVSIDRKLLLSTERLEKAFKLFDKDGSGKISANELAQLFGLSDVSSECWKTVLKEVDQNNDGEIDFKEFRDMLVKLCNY

Cc1nc(-c2cccc(C(F)(F)F)c2)n2nc(Nc3ccc(OCCN4CCCC4)cc3)ncc12
inactive: growth inhibition [1] 29% | inhibition [2] 30% | inhibition [3] -3% | outcome [5] | outcome [6] | outcome [7] | outcome [8]
active: growth inhibition [4] 99%

Nc1cc(-c2ccc3ccccc3c2)nc2ccccc12
inactive: inhibition [2] 19% | inhibition [3] -2% | outcome [5] | outcome [6] | outcome [7] | outcome [8]
active: growth inhibition [1] 52% | growth inhibition [4] 99%

Cc1ccc(-c2cnc(N)c3cc(-c4ccnc(N)n4)ccc23)cc1
active: growth inhibition [1] 94% | growth inhibition [4] 99%
inactive: inhibition [2] 41% | inhibition [3] -5% | outcome [5] | outcome [6] | outcome [7] | outcome [8]

COc1c(CNCCCCCCNCc2c(OC)c(OC)c3ccccc3c2OC)c(OC)c2ccccc2c1OC
inactive: inhibition [3] -2% | outcome [5] | outcome [6] | outcome [7] | outcome [8]
active: growth inhibition [1] 98% | inhibition [2] 100% | growth inhibition [4] 96%

COc1ccc(OC)c(NC(=O)CSc2nc(-c3ccccc3Cl)ns2)c1
inactive: growth inhibition [1] 32% | inhibition [2] -8% | inhibition [3] -1% | outcome [5] | outcome [6] | outcome [7] | outcome [8]
active: growth inhibition [4] 95%

O=C(CSc1nccn1C1CCCCC1)Nc1cc(C(F)(F)F)ccc1Cl
active: growth inhibition [1] 95% | growth inhibition [4] 96%
inactive: inhibition [2] 2% | inhibition [3] -1% | outcome [5] | outcome [6] | outcome [7] | outcome [8]

CCCCN(C)CC#Cc1ccc2[nH]c(C)c(Cl)c(=O)c2c1
inactive: inhibition [2] -2% | inhibition [3] -6% | outcome [5] | outcome [6] | outcome [7] | outcome [8]
active: growth inhibition [1] 97% | growth inhibition [4] 98%

Cc1cc(OCCCn2ccnc2)ccc1-c1csc(NC(N)=NCc2ccccc2)n1
active: growth inhibition [4] 92%
inactive: growth inhibition [1] 42% | inhibition [2] 26% | inhibition [3] 2% | outcome [5] | outcome [6] | outcome [7] | outcome [8]

O=C(O)Cc1ccc(-c2c[nH]c3ncc(-c4cccc5ncccc45)cc23)cc1
inactive: growth inhibition [1] 0% | inhibition [2] 7% | inhibition [3] 1% | outcome [5] | outcome [6] | outcome [7] | outcome [8]
active: growth inhibition [4] 95%

CC[C@H](C)CNC(=O)c1cncc(-c2ccc(CN3CCC(N4CCCC4)CC3)cc2)c1
active: growth inhibition [1] 100% | growth inhibition [4] 101%
inactive: inhibition [2] -8% | inhibition [3] 3% | outcome [5] | outcome [6] | outcome [7] | outcome [8]

Cc1cc(F)ccc1N(c1nc(-c2cc(Cl)ccc2Cl)cs1)C1CCNC1 (stereo not drawn)
inactive: growth inhibition [1] 3% | inhibition [2] 19% | inhibition [3] 0% | outcome [5] | outcome [6] | outcome [7] | outcome [8]
active: growth inhibition [4] 99%

O=C(NCCCCN1CCC[C@@H]2c3cccc(O)c3CC[C@@H]21)c1ccc(-c2ccccc2)cc1
inactive: growth inhibition [1] 4% | inhibition [2] 18% | inhibition [3] 3% | outcome [5] | outcome [6] | outcome [7] | outcome [8]
active: growth inhibition [4] 93%

Cc1ccc(CCNCC(O)c2cccc(C(F)(F)F)c2)cc1 (stereo not drawn)
inactive: inhibition [2] -3% | inhibition [3] 0% | outcome [5] | outcome [6] | outcome [7] | outcome [8]
active: growth inhibition [1] 83% | growth inhibition [4] 94%

CC(=O)N(C)c1cccc(C(=O)Nc2cccc(-c3cccc(-c4nc5c(C)cccc5[nH]4)c3)c2)c1
active: growth inhibition [4] 89%
inactive: growth inhibition [1] 41% | inhibition [2] 15% | inhibition [3] -9% | outcome [5] | outcome [6] | outcome [7] | outcome [8]

O=C(COc1ccc(C(=O)c2ccccc2)cc1)Nc1nccs1
active: growth inhibition [4] 94%
inactive: growth inhibition [1] 18% | inhibition [2] 0% | inhibition [3] 2% | outcome [5] | outcome [6] | outcome [7] | outcome [8]

CC(=O)N1CCC(C(=O)Nc2ccc(-c3cccc(-c4nc5c(C)cccc5[nH]4)c3)cc2)CC1
inactive: growth inhibition [1] 27% | inhibition [3] -1% | outcome [5] | outcome [6] | outcome [7] | outcome [8]
active: inhibition [2] 85% | growth inhibition [4] 84%

Cc1cc(CN2CCCC(OC(c3ccc(F)cc3)c3ccc(F)cc3)C2)ccc1O (stereo not drawn)
active: growth inhibition [1] 82% | growth inhibition [4] 89%
inactive: inhibition [2] 28% | inhibition [3] 3% | outcome [5] | outcome [6] | outcome [7] | outcome [8]

COc1cc(Cc2cnc(N)nc2N)cc(OCCCCCCN2C(=O)c3ccccc3C2=O)c1OC
active: growth inhibition [4] 95%
inactive: growth inhibition [1] 3% | inhibition [2] 15% | inhibition [3] 2% | outcome [5] | outcome [6] | outcome [7] | outcome [8]

Cc1ccc2c(c1)NC[C@@]21CCN(C[C@@H](O)C2CCN(c3cc(C#N)ccn3)CC2)C[C@@H]1C
active: growth inhibition [1] 79% | growth inhibition [4] 90%
inactive: inhibition [2] 28% | inhibition [3] -2% | outcome [5] | outcome [6] | outcome [7] | outcome [8]

Cc1cc(NCCCCCCCCNc2cc(C)nc3ccccc23)c2ccccc2n1
inactive: growth inhibition [1] -1% | inhibition [3] -1% | outcome [5] | outcome [6] | outcome [7] | outcome [8]
active: inhibition [2] 59% | growth inhibition [4] 101%

COc1ccc2nc(C)cc(NN=Cc3cccc(F)c3)c2c1
active: growth inhibition [1] 100% | growth inhibition [4] 100%
inactive: inhibition [2] 2% | inhibition [3] 1% | outcome [5] | outcome [6] | outcome [7] | outcome [8]

NC(=O)c1sc(-n2cnc3ccc(OCC4CCNCC4)cc32)cc1OCc1ccccc1C(F)(F)F
inactive: inhibition [2] 18% | inhibition [3] -6% | outcome [5] | outcome [6] | outcome [7] | outcome [8]
active: growth inhibition [1] 62% | growth inhibition [4] 101%

COc1ccccc1CNC(=O)c1cc(C2CC2)nc2c1cnn2C(C)C
inactive: inhibition [2] 47% | inhibition [3] 5% | outcome [5] | outcome [6] | outcome [7] | outcome [8]
active: growth inhibition [1] 92% | growth inhibition [4] 94%

COc1cc(F)c2ncc(Cl)c(CCN3CCC(NCc4ccc5c(c4)NC(=O)CS5)CC3)c2c1
active: growth inhibition [1] 85% | growth inhibition [4] 100%
inactive: inhibition [2] 27% | inhibition [3] -6% | outcome [5] | outcome [6] | outcome [7] | outcome [8]

Cc1cc(C(=O)NC2CCN(CC3(c4ccccc4)CCCCC3)CC2)on1
active: growth inhibition [1] 95% | growth inhibition [4] 97%
inactive: inhibition [2] -3% | inhibition [3] -3% | outcome [5] | outcome [6] | outcome [7] | outcome [8]

Cc1ccc(C(C)C)c(Oc2cnc(NC(CO)c3ccccc3)nc2N)c1 (stereo not drawn)
inactive: growth inhibition [1] 0% | inhibition [2] 27% | inhibition [3] 4% | outcome [5] | outcome [6] | outcome [7] | outcome [8]
active: growth inhibition [4] 95%

CC(=O)NCC(=O)NC1=NC(C)(C)N(OCc2ccc3ccccc3c2)C(N)=N1
active: growth inhibition [1] 97% | inhibition [2] 66% | growth inhibition [4] 95%
inactive: inhibition [3] -1% | outcome [5] | outcome [6] | outcome [7] | outcome [8]

COc1ccc2nccc([C@@H](O)CN3CCC(NCc4cc5c(F)ccc(F)c5[nH]4)CC3)c2c1
active: growth inhibition [1] 67% | growth inhibition [4] 100%
inactive: inhibition [2] 29% | inhibition [3] 0% | outcome [5] | outcome [6] | outcome [7] | outcome [8]

CCCN(CCC)S(=O)(=O)c1ccc(C(=O)N2CCC(C(=O)OCC)CC2)cc1
inactive: growth inhibition [1] 41% | inhibition [2] 26% | inhibition [3] 1% | outcome [5] | outcome [6] | outcome [7] | outcome [8]
active: growth inhibition [4] 98%

N#Cc1cccc(C(=O)Nc2ccc(-c3ccc(CN4CCCC4)cc3)cc2)c1
inactive: growth inhibition [1] 32% | inhibition [2] 38% | inhibition [3] -5% | outcome [5] | outcome [6] | outcome [7] | outcome [8]
active: growth inhibition [4] 92%

CC(=O)Nc1ccc(CN2CCC(NC(=O)c3cc(-c4ccc(N(C)C)cc4)cs3)C2)cc1 (stereo not drawn)
active: growth inhibition [4] 83%
inactive: growth inhibition [1] 1% | inhibition [2] 15% | inhibition [3] 5% | outcome [5] | outcome [6] | outcome [7] | outcome [8]

Nc1cc(C=Cc2ccc([N+](=O)[O-])o2)nc2ccccc12
active: growth inhibition [1] 81% | inhibition [2] 100% | growth inhibition [4] 93%
inactive: inhibition [3] 4% | outcome [5] | outcome [6] | outcome [7] | outcome [8]

Cc1cc(NCCc2ccccc2)nc(/N=C(\N)Nc2ccccc2Cl)n1
inactive: growth inhibition [1] 7% | inhibition [2] 20% | inhibition [3] -8% | outcome [5] | outcome [6] | outcome [7] | outcome [8]
active: growth inhibition [4] 100%

COc1ccc(Nc2ncc3c(-c4cccc(NC(=O)Cc5ccc(F)cc5)c4)c[nH]c3n2)cc1OC
active: growth inhibition [1] 90% | growth inhibition [4] 101%
inactive: inhibition [2] 21% | inhibition [3] 8% | outcome [5] | outcome [6] | outcome [7] | outcome [8]

CCc1nc2nc(C)cc(Nc3ccc(F)c(Cl)c3)n2n1
active: growth inhibition [1] 77% | growth inhibition [4] 90%
inactive: inhibition [2] 2% | inhibition [3] -3% | outcome [5] | outcome [6] | outcome [7] | outcome [8]

CO/C(=C\C=C\c1cc2cc(Cl)c(Cl)cc2[nH]1)C(=O)NCC(C)(C)CN(C)C
inactive: growth inhibition [1] 27% | inhibition [2] 35% | inhibition [3] 1% | outcome [5] | outcome [6] | outcome [7] | outcome [8]
active: growth inhibition [4] 81%

N#Cc1ccc(CCNc2nccc(-c3cccc(CN4CCNCC4)c3)n2)cc1
inactive: growth inhibition [1] -3% | inhibition [2] 5% | inhibition [3] 3% | outcome [5] | outcome [6] | outcome [7] | outcome [8]
active: growth inhibition [4] 83%

OC1CCCN(Cc2ccc(-c3cccc(-c4nc5ccc(F)cc5[nH]4)c3)cc2)C1 (stereo not drawn)
inactive: growth inhibition [1] 49% | inhibition [2] 28% | inhibition [3] -5% | outcome [5] | outcome [6] | outcome [7] | outcome [8]
active: growth inhibition [4] 99%

c1ccc(CN2CCC(NCc3ccccc3-c3ccc(CNC4CCCC4)cc3)CC2)cc1
active: growth inhibition [4] 102%
inactive: growth inhibition [1] 33% | inhibition [2] 38% | inhibition [3] 1% | outcome [5] | outcome [6] | outcome [7] | outcome [8]

COc1ccc(NC(=O)c2cccc(Br)c2)cc1N1CCN(CCCCCCCN2CCN(c3cc(NC(=O)c4cccc(Br)c4)ccc3OC)CC2)CC1
active: growth inhibition [1] 93% | inhibition [2] 97% | growth inhibition [4] 99%
inactive: inhibition [3] 0% | outcome [5] | outcome [6] | outcome [7] | outcome [8]

CC(Cc1ccc(Cl)cc1)Nc1nc(NC2CCCC2)nc(N2CCC(C#N)(c3ccccc3)CC2)n1 (stereo not drawn)
active: growth inhibition [1] 95% | growth inhibition [4] 99%
inactive: inhibition [2] 15% | inhibition [3] -6% | outcome [5] | outcome [6] | outcome [7] | outcome [8]
